An excerpt weighted towards active compounds, which were near 3.6% of everything screened.
PHOSPHO1 inh: PHOSPHO1 (human) inhibition. Q8TCT1. hit rate 1.1% among 290,000. inhibition, % at 13.3 µM. recombinant PHOSPHO1, absorbance phosphatase assay; in the data active = inhibition above about 60%
Target sequence (Q8TCT1 whole entry, looked up): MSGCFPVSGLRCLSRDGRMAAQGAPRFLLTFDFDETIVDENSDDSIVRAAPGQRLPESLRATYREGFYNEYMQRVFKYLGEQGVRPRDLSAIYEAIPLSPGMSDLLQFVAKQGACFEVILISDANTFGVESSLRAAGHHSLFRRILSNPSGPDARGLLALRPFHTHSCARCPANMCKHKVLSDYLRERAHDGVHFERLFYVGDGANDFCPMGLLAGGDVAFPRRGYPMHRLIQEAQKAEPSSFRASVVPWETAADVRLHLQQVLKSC
MITF act: MITF TRPM1 promoter activation in melanoma cells; SK-MEL-5 TRPM1-promoter luciferase, 24 h; % of positive control, neutral wells = 0; activation, % at 12.5 µM; hit rate 0.75% among 300,000; AID 588334;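 active = mean activation of at least 80% with every replicate also reaching 80%; inconclusive = mean reaches 80% but some replicate falls short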;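 note: 0% = neutral control wells and 100% = parthenolide positive control wells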
esBAF inh: SWI/SNF esBAF complex inhibition. reporter increase, % at 12.5 µM. mouse ES cells, Bmi1-luciferase knock-in reporter, 24 h; 100% = twice the neutral-well signal. hit rate 2% among 350,000; in the data active = activation above about 40%; inconclusive = no clear call, values can overlap the other calls;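 note: 0% = median of the plate's neutral control wells and 100% = double that signal; a rise in the Bmi1 reporter signal indicates esBAF inhibition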
APOBEC3A inh: blocks human APOBEC3A ssDNA deamination; inhibition, % at 20 µM; recombinant A3A, FAM/TAMRA ssDNA deamination fluorescence; hit rate 0.41% among 330,000; P31941;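 active = at least 40% inhibition at 20 µM here, with at most 30% in a related deaminase screen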;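 note: plate controls were A3A with DMSO for no effect and wells lacking A3A enzyme for full effect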
Target sequence (P31941 whole entry, looked up): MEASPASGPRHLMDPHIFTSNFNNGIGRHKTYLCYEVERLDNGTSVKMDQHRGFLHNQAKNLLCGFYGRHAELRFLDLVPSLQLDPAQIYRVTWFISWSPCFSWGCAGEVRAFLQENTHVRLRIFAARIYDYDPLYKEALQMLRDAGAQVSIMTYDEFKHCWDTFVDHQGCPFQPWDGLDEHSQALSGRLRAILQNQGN
Wnt bcat act: activators of Wnt/beta-catenin signaling | Wnt/beta-catenin reporter cell assay, activator, plate reader | hit rate 1.2% among 300,000 | AID 743398 | activation, % at 9.35 µM; in the data active = activation above about 30%, passing the limit was not always enough; inconclusive = no clear call, values can overlap the other calls;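 note: 0% = neutral control wells and 100% = positive control wells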
APOBEC3G inh: inhibitors of human APOBEC3G DNA deaminase | recombinant A3G, ssDNA deamination FAM/TAMRA fluorescence | Q9HC16 | inhibition, % at 20 µM | hit rate 0.28% among 330,000;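 active = inhibition of at least 40% at 20 µM, with no more than 30% in the related APOBEC3A deaminase screen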;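 note: plate controls were DMSO wells with A3G for no effect and wells lacking A3G enzyme for full effect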
* marks the source's active call; other numbers are inactive results; ? = inconclusive; . = no result shown.

SMILES | PHOSPHO1 inh | MITF act | esBAF inh | APOBEC3A inh | Wnt bcat act | APOBEC3G inh
O=C(C[C@@H]1CC[C@H](NC(=O)c2ccc(F)cc2)[C@H](CO)O1)NCCc1ccncc1 | . | . | 5 | . | . | .
CO[C@H]1CN(C)C(=O)c2cc(NC(=O)NC(C)C)ccc2OC[C@H](C)N(Cc2ccc(-c3ccccn3)cc2)C[C@@H]1C | . | . | 142* | . | . | .
O=[N+]([O-])c1ccc(Cl)c(NC(=S)N2CCCC2)c1 | 35 | 33 | 52* | -3 | 3 | -3
COC(=O)c1ccc(CN2CCCC(CNC(=O)Cc3ccc(OC)cc3)C2)cc1 (stereo unspecified) | -8 | . | -9 | -1 | 36* | -5
Cc1ccc(SCCSc2nc(C)cc(=O)[nH]2)cc1 | 30 | 53 | 34 | -1 | 34* | -1
COc1ccc(-n2nc(C(=O)NCC(=O)N3CCN(c4ccccn4)CC3)c3ccccc3c2=O)cc1Cl | -36 | 29 | . | -2 | 2 | -3
COc1ccc(-c2cn(CC[C@H]3CC[C@@H](NC(=O)Cc4ccccn4)[C@@H](CO)O3)nn2)cc1 | . | . | -1 | . | . | .
CCOc1cc(Br)c(COc2ccc(C)nc2[N+](=O)[O-])cc1OCC | 23 | -6 | -7 | 0 | 0 | -6
Fc1ccccc1N=C1NN=C(c2ccccc2)CS1 | 52 | 50 | 53* | -1 | -1 | 2
Cc1cccc(-c2cccc(NC(=O)C3CCCN(Cc4cccnc4)C3)c2)c1 (stereo unspecified) | 61* | -6 | -4 | -3 | 1 | -4
COCCNC(=O)C[C@H]1C=C[C@H](NC(=O)NC2CCCC2)[C@@H](CO)O1 | . | . | -4 | . | . | .
Nc1ccccc1C#Cc1ccc2[nH]ccc2c1 | . | 61 | 82* | -5 | ? | -13
c1ccc(-c2nc(-c3ccco3)cs2)nc1 | 18 | 91* | 34 | 3 | 3 | 5
CCCc1ccc(OCc2nc(-c3ccc(NC(=O)c4cccs4)cc3)no2)cc1 | 0 | 94* | . | -1 | 1 | -8
O=C(CCSc1ccc(Cl)cc1)NC12CC3CC(CC(C3)C1)C2 | -14 | . | 50* | -4 | 14 | -8
C[C@@H]1CN([C@H](C)CO)C(=O)c2cc(NC(=O)Nc3ccc4c(c3)OCO4)ccc2O[C@@H](C)CCCCO[C@H]1CN(C)S(=O)(=O)c1cccs1 | . | . | -1 | . | . | .
CCCC1CCC(c2ccc(OCC)cc2)=CC1=O (stereo unspecified) | 24 | 67 | 29 | -6 | 53* | -9
COc1ccc(-c2cc(NC(=O)Cc3c[nH]c4ccccc34)ccc2Nc2cccnc2)c(OC)c1 | . | . | . | . | -5 | .
N/C(=N\c1nc2ccccc2o1)NC(=O)/C=C/c1ccccc1 | 19 | 14 | . | -1 | 2 | -7
CNC[C@@H]1Oc2ncc(-c3ccc(C#N)cc3)cc2C(=O)N([C@H](C)CO)C[C@@H]1C | . | . | -3 | . | . | .
C/C=C/c1cnc2c(c1)C(=O)N([C@H](C)CO)C[C@H](C)[C@H](CN(C)C(=O)C1CCCCC1)O2 | . | . | 1 | . | . | .
Cc1ccc(SCCSc2nc(N)cc(=O)[nH]2)cc1 | 39 | . | 10 | -2 | -1 | 1
COc1ccc(Br)cc1/C=N/NC(=O)c1ccc(COc2ccc3c(c2)CCC3)o1 | 28 | 21 | 56* | -5 | -2 | -8
S=c1[nH]nc(COc2ccccc2)n1C1CCCCC1 | 66* | -13 | -2 | -8 | 0 | 13
CCCCC[C@@H](O)c1cc2ccccc2c(=O)o1 | . | -4 | 43* | 0 | 11 | -7
SMILES | PHOSPHO1 inh | MITF act | esBAF inh | APOBEC3A inh | Wnt bcat act | APOBEC3G inh
C[C@H]1CN([C@@H](C)CO)S(=O)(=O)c2ccc(Br)cc2O[C@@H]1CN(C)Cc1cncnc1 | . | . | 4 | . | . | .
CSc1nc2ccc(NC(=O)c3ccco3)cc2s1 | -1 | 88* | . | 3 | . | -1
COc1ccccc1CNc1nc(C)c(C(=O)N(C)C)s1 | -71 | -4 | 2 | 2 | 0 | 26
C[C@@H]1CN([C@H](C)CO)C(=O)Cc2cc(NC(=O)CCN3CCOCC3)ccc2O[C@@H]1CN(C)Cc1ccc(-c2ccccc2)cc1 | . | . | 0 | . | . | .
N#C/C(=C/c1ccc(O)c(O)c1)c1nc2ccccc2[nH]1 | 11 | 37 | 57* | -11 | 4 | -26
O=C(N/N=C/c1cn(-c2ccccc2)nc1-c1cc2ccccc2o1)c1ccncc1 | 16 | 37 | . | -1 | . | -3
COc1cccc(/C=N/NC(=O)c2cccs2)c1 | 12 | . | 25 | 1 | 40* | 11
COc1ccc(NC(=O)N(C)C[C@H]2Oc3ccc(NS(=O)(=O)c4ccc(OC)cc4)cc3CC(=O)N([C@H](C)CO)C[C@@H]2C)cc1 | . | . | 8 | . | . | .
COc1cccc(S(=O)(=O)N(C)C[C@@H]2Oc3cc(C4=CCCCC4)ccc3S(=O)(=O)N([C@@H](C)CO)C[C@H]2C)c1 | . | . | -2 | . | . | .
COc1ccc(C(C#N)=Cc2ccc(NC(C)=O)cc2)cc1 | . | 44 | 21 | . | -2 | .
Cc1cc(C)nc(Nc2ccc(C)c([N+](=O)[O-])c2)n1 | 41 | 42 | 49* | 4 | 9 | -3
C=CCOn1c(=O)c(-c2ccccc2)[n+]([O-])c2ccccc21 | 14 | -1 | 1 | 1 | 2 | 1
C[C@H](CO)N1C[C@H](C)[C@@H](CN(C)Cc2ccc3c(c2)OCO3)Oc2ccc(NC(=O)Nc3cccc4ccccc34)cc2C1=O | . | . | 3 | . | . | .
COc1cccc(Oc2nnnn2-c2ccccc2)c1 | 9 | . | 58* | 1 | . | -2
C/C=C/c1cnc2c(c1)C(=O)N([C@H](C)CO)C[C@@H](C)[C@H](CN(C)C(=O)c1cnccn1)O2 | . | . | 2 | . | . | .
Cc1csc(SCC(=O)Nc2cc(S(=O)(=O)N3CCOCC3)ccc2N2CCOCC2)n1 | -119 | 5 | 2 | 2 | -2 | -4
COc1ccc(NC(=S)N/C(=N/CS(=O)(=O)c2ccccc2)c2ccccc2)cc1 | -14 | 21 | -3 | -1 | 37* | -3
CCc1nnc(NC(=O)CSc2nnc(COc3ccccc3C)o2)s1 | 97* | -4 | 1 | 1 | -1 | -3
C[C@H](CO)N1C[C@H](C)[C@@H](CN(C)C)OCCCC[C@H](C)Oc2ccc(NC(=O)Nc3ccc(C(F)(F)F)cc3)cc2C1=O | . | . | -1 | . | . | .
O=C(C[C@H]1C=C[C@H](NC(=O)Nc2ccc(F)cc2)[C@H](CO)O1)NCCN1CCCC1 | . | . | 2 | . | . | .
CCOc1ccc(CCNC(=O)c2ccc3ccccc3n2)cc1OCC | 47 | -2 | 57* | -1 | 7 | -11
Cc1ccc(N2C(=O)CC(Sc3ncn[nH]3)C2=O)cc1C (stereo unspecified) | 105* | -4 | -6 | -3 | . | 36
N#C/C(=C(/O)CN1CCCCC1)c1nc(-c2ccc(Cl)cc2)cs1 | 28 | 38 | 60* | -3 | . | -6
COc1ccc(NC(=O)Nc2ccc3c(c2)C(=O)N([C@@H](C)CO)C[C@@H](C)[C@@H](CN(C)S(=O)(=O)c2ccc(F)cc2)O3)cc1 | . | . | 2 | . | . | .
Nc1[nH]c(N=NC(=O)c2ccccc2O)c2ccccc12 | 26 | 17 | . | -2 | 71* | -7
NC(=O)c1c(NC(=O)c2ccccc2Cl)sc2c1CCC2 | . | . | ? | -3 | 9 | -5

From PubChem
